Records with an inconclusive call do not appear. The source made the active and inactive calls. Calls follow the shape of the dose curve; as a rule, active = well fitted curve in the direction sought with a large enough effect; inconclusive = small, poorly fitted or top-dose-only effect, or another doubt; inactive = no such curve, though single readings can be large; an effect the other way counts as inactive or inconclusive.
What was measured:
[1] = system: NIH3T3; assay: Cytotoxic Profiling of Annotated Libraries Using Quantitative High-Throughput Screening (AID 1296008); settings: Five cell lines viability, CellTiter-Glo ATP luminescence, 48-72 h; max response: active compounds read low; also: nearly all actives have a fitted effect of over 60% in size
Procedure, shortened: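 Compounds were pin-transferred onto cells and incubated 48 or 72 hr at 37 degree Celsius, 95% humidity. CellTiter-Glo was added, plates sat 10 min at room temperature, then ATP-coupled luminescence was imaged as the viability read-out.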

[2] = system: HACAT; assay: qHTS assay to identify novel small-molecules to repurpose for Merkel cell carcinoma treatment (AID 1296009); settings: MCC and control cell lines, CellTiter-Glo viability, 72 h; at 44.8 µM (top of the series) unless noted; also: nearly all actives have a fitted effect of over 60% in size
Procedure, shortened: (§1)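 Cells exposed to NPC (8-point) and MIPE (11-point) compound dilutions for 72 hr at 37 degree celsius; viability read by CellTiter-Glo luminescence, normalized to no-cell and DMSO in-plate controls.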

[3] = system: HEK293T; assay: as above; settings: MCC and control cell lines, CellTiter-Glo viability, 72 h; at 44.8 µM (top of the series) unless noted
Procedure, shortened: as §1

[4] = system: MCC-13; assay: as above; settings: MCC and control cell lines, CellTiter-Glo viability, 72 h; series mostly up to 46 µM
Procedure, shortened: as §1

[5] = system: MCC-26; assay: as above; settings: MCC and control cell lines, CellTiter-Glo viability, 72 h; series mostly up to 46 µM
Procedure, shortened: as §1

[6] = system: MKL-1; assay: as above; settings: MCC and control cell lines, CellTiter-Glo viability, 72 h; series mostly up to 46 µM
Procedure, shortened: as §1

[7] = system: MKL-2; assay: as above; settings: MCC and control cell lines, CellTiter-Glo viability, 72 h; series mostly up to 46 µM
Procedure, shortened: as §1

[8] = system: NIH3T3; assay: as above; settings: MCC and control cell lines, CellTiter-Glo viability, 72 h; at 44.8 µM (top of the series) unless noted
Procedure, shortened: as §1

[9] = system: UISO; assay: as above; settings: MCC and control cell lines, CellTiter-Glo viability, 72 h; series mostly up to 46 µM
Procedure, shortened: as §1

[10] = system: WaGa; assay: as above; settings: MCC and control cell lines, CellTiter-Glo viability, 72 h; series mostly up to 46 µM
Procedure, shortened: as §1

[11] = system: C33A; assay: Primary qHTS to identify gynecologic anti-cancer compounds using libraries of approved drugs and bioactive compounds (AID 1345084); settings: Gynecologic cancer cell panel viability, ATPlite luminescence, 48 h; series mostly up to 57.5 µM; also: nearly all actives have a fitted effect of over 55% in size
Procedure, shortened: (§2)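 Cells, 1,000 per well, were allowed to settle for 16 h at 37 C before compound addition. Five concentrations were tested for 48 h, and viability was read by ATPlite luminescence after 15 min at room temperature.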

[12] = system: CAOV3; assay: as above; settings: Gynecologic cancer cell panel viability, ATPlite luminescence, 48 h; series mostly up to 57.5 µM
Procedure, shortened: as §2

[13] = system: CASKI; assay: as above; settings: Gynecologic cancer cell panel viability, ATPlite luminescence, 48 h; series mostly up to 57.5 µM
Procedure, shortened: as §2

[14] = system: Es-2; assay: as above; settings: Gynecologic cancer cell panel viability, ATPlite luminescence, 48 h; series mostly up to 57.5 µM
Procedure, shortened: as §2

[15] = system: HeLa; assay: as above; settings: Gynecologic cancer cell panel viability, ATPlite luminescence, 48 h; series mostly up to 57.5 µM
Procedure, shortened: as §2

[16] = system: Hek293T; assay: as above; settings: Gynecologic cancer cell panel viability, ATPlite luminescence, 48 h, control line for the selectivity index; series mostly up to 57.5 µM
Procedure, shortened: as §2

[17] = system: JEG-3; assay: as above; settings: Gynecologic cancer cell panel viability, ATPlite luminescence, 48 h; series mostly up to 57.5 µM
Procedure, shortened: as §2

[18] = system: OV90; assay: as above; settings: Gynecologic cancer cell panel viability, ATPlite luminescence, 48 h; series mostly up to 57.5 µM
Procedure, shortened: as §2

[19] = system: PA-1; assay: as above; settings: Gynecologic cancer cell panel viability, ATPlite luminescence, 48 h; series mostly up to 57.5 µM
Procedure, shortened: as §2

[20] = system: SKOV3; assay: as above; settings: Gynecologic cancer cell panel viability, ATPlite luminescence, 48 h; series mostly up to 57.5 µM
Procedure, shortened: as §2
% is scaled to controls: 0 for no effect and ±100 for the full control effect.

COc1ccc(CCC(C)=O)cc1
inactive: outcome [1] | outcome [2] | outcome [3] | Potency [4] | Potency [5] | Potency [6] | Potency [7] | outcome [8] | Potency [9] | Potency [10] | Potency [11] | Potency [12] | Potency [13] | Potency [14] | Potency [15] | Potency [16] | Potency [17] | Potency [18] | Potency [19] | Potency [20]

CC(=O)N[C@@H](CCC(N)=O)C(=O)O
inactive: max response [1] -1.83% | outcome [2] | outcome [3] | Potency [4] | Potency [5] | Potency [6] | Potency [7] | Potency [9] | Potency [10] | Potency [11] | Potency [12] | Potency [13] | Potency [14] | Potency [15] | Potency [16] | Potency [17] | Potency [18] | Potency [19] | Potency [20]

COC(=O)/C=C\C(=O)OC
inactive: outcome [1] | outcome [2] | outcome [3] | Potency [4] | Potency [5] | Potency [6] | Potency [7] | outcome [8] | Potency [9] | Potency [10] | Potency [11] | Potency [12] | Potency [13] | Potency [14] | Potency [15] | Potency [16] | Potency [17] | Potency [18] | Potency [19] | Potency [20]

CN(C)CCN1CCN(c2cccc(Cl)c2)C1=O
inactive: outcome [1] | outcome [2] | outcome [3] | Potency [4] | Potency [5] | Potency [6] | Potency [7] | outcome [8] | Potency [9] | Potency [10] | Potency [11] | Potency [12] | Potency [13] | Potency [14] | Potency [15] | Potency [16] | Potency [17] | Potency [18] | Potency [19] | Potency [20]

O=C(O)/C=C(\CC(=O)O)C(=O)O
inactive: outcome [1] | outcome [2] | outcome [3] | Potency [4] | Potency [5] | Potency [6] | Potency [7] | outcome [8] | Potency [9] | Potency [10] | Potency [11] | Potency [12] | Potency [13] | Potency [14] | Potency [15] | Potency [16] | Potency [17] | Potency [18] | Potency [19] | Potency [20]

CC(C)(C)C(=O)OCOC(=O)C1N2C(=O)CC2S(=O)(=O)C1(C)C (configuration not stated)
inactive: max response [1] 2.05% | outcome [2] | outcome [3] | Potency [4] | Potency [5] | Potency [6] | Potency [7] | Potency [9] | Potency [10] | Potency [11] | Potency [12] | Potency [13] | Potency [14] | Potency [15] | Potency [16] | Potency [17] | Potency [18] | Potency [19] | Potency [20]

CCN(CC)CC(=O)Oc1ccc(NC(C)=O)cc1
inactive: outcome [1] | outcome [2] | outcome [3] | Potency [4] | Potency [5] | Potency [6] | Potency [7] | outcome [8] | Potency [9] | Potency [10] | Potency [11] | Potency [12] | Potency [13] | Potency [14] | Potency [15] | Potency [16] | Potency [17] | Potency [18] | Potency [19] | Potency [20]

Cc1c(N)cccc1C(F)(F)F
inactive: max response [1] -0.97% | outcome [2] | outcome [3] | Potency [4] | Potency [5] | Potency [6] | Potency [7] | Potency [9] | Potency [10] | Potency [11] | Potency [12] | Potency [13] | Potency [14] | Potency [15] | Potency [16] | Potency [17] | Potency [18] | Potency [19]

OC1(c2ccc(Cl)cc2)CCNCC1
inactive: max response [1] -2.06% | outcome [2] | outcome [3] | Potency [4] | Potency [5] | Potency [6] | Potency [7] | Potency [9] | Potency [10] | Potency [11] | Potency [12] | Potency [13] | Potency [14] | Potency [15] | Potency [16] | Potency [17] | Potency [18] | Potency [19] | Potency [20]

CC(=O)OCC(=O)[C@@]1(O)[C@H](OC(C)=O)C[C@H]2[C@@H]3CCC4=CC(=O)C=C[C@]4(C)[C@@]3(F)[C@@H](O)C[C@@]21C
inactive: outcome [1] | outcome [2] | outcome [3] | Potency [4] | Potency [5] | Potency [6] | Potency [7] | outcome [8] | Potency [9] | Potency [10] | Potency [11] | Potency [12] | Potency [13] | Potency [14] | Potency [15] | Potency [16] | Potency [17] | Potency [18] | Potency [19] | Potency [20]

Oc1ccccc1-c1nnco1
inactive: max response [1] 1.39% | outcome [2] | outcome [3] | Potency [4] | Potency [5] | Potency [6] | Potency [7] | Potency [9] | Potency [10] | Potency [11] | Potency [12] | Potency [13] | Potency [14] | Potency [15] | Potency [16] | Potency [17] | Potency [18] | Potency [19] | Potency [20]

O=C(CCOCCOCCOCCOCCC(=O)Nc1c(I)cc(I)c(C(=O)O)c1I)Nc1c(I)cc(I)c(C(=O)O)c1I
inactive: max response [1] 0.931% | outcome [2] | outcome [3] | Potency [4] | Potency [5] | Potency [6] | Potency [7] | Potency [9] | Potency [10] | Potency [11] | Potency [12] | Potency [13] | Potency [14] | Potency [15] | Potency [16] | Potency [17] | Potency [18] | Potency [19] | Potency [20]

CC(C)(C)c1nnc(NS(=O)(=O)c2ccccc2)s1
inactive: max response [1] 1.08% | outcome [2] | outcome [3] | Potency [4] | Potency [5] | Potency [6] | Potency [7] | Potency [9] | Potency [10] | Potency [11] | Potency [12] | Potency [13] | Potency [14] | Potency [15] | Potency [16] | Potency [17] | Potency [18] | Potency [19] | Potency [20]

CC(=O)c1ccc(O)c(C(N)=O)c1
inactive: outcome [1] | outcome [2] | outcome [3] | Potency [4] | Potency [5] | Potency [6] | Potency [7] | outcome [8] | Potency [9] | Potency [10] | Potency [11] | Potency [12] | Potency [13] | Potency [14] | Potency [15] | Potency [16] | Potency [17] | Potency [18] | Potency [19] | Potency [20]

Source: PubChem BioAssay (NCATS)
